# Compound activity deposited in PubChem by National Center for Advancing Translational Sciences (NCATS).
# IL1B secr inh: qHTS for Inhibitors of Inflammasome Signaling: IL-1-beta AlphaLISA Primary Screen | activity change, % at 57.5 µM | 4.7% of 360,000 active | THP-1 LPS/ATP IL-1B secretion, AlphaLISA, 16 h; stronger effect = lower value | AID 743279, 2014; in the data active means activity change below about -50%; inconclusive means mostly about -30% to -49%
#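 THP-1 cells pretreated 1 hr with compounds (up to 57.5 uM final), then stimulated with LPS (250 ng/mL final) plus ATP (1.25 mM final); secreted IL-1B measured by AlphaLISA after 16 hr, decreased signal indicating inhibition.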
# TDP1 cell CPT: qHTS for Inhibitors of human tyrosyl-DNA phosphodiesterase 1 (TDP1): qHTS in cells in presence of CPT; chicken DT40 Tdp1-/-;hTDP1 cells + 20 nM CPT, ATP luminescence, 48 h; Potency, µM (top dose mostly 46.2 µM), usual class: inhibitors; 12% of 420,000 active; AID 686979, 2013; further: nearly all actives have a fitted effect of over 55% in size
#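 Chicken DT40 Tdp1-/- cells complemented with human TDP1, 400 cells/well, exposed to compounds plus 20 nM camptothecin for at least 48 h at 37 C; viability read as ATP content by CellTiter-Glo luminescence.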
# CtBP-E1A blk: qHTS Assay for Inhibitors of the CtBP/E1A Interaction. AlphaScreen GST-E1A/His-CtBP binding, 1536-well; stronger effect = lower value. 0.49% of 340,000 active. CtBP / adenovirus E1A interaction (AlphaScreen). activity change, % (concentration not given with the values); in the data active means activity change below about -65%; inconclusive means mostly about -30% to -63%
#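 In 5 uL wells, 23 nL compound meets equimolar GST-E1A and His-CtBP (5X stock 125 nM each) for 2 h, 37 °C. Beads (5X, 50 ug/mL) then 1 h, 37 °C, dark.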
# TDP1 cell noCPT: qHTS for Inhibitors of human tyrosyl-DNA phosphodiesterase 1 (TDP1): qHTS in cells in absence of CPT. 15% of 420,000 active. Potency, µM (doses to about 46.2 µM), usual class: inhibitors. AID 686978, 2013. DT40 Tdp1-/- hTDP1 cells, no CPT, ATP luminescence, 48 h; further: nearly all actives have a fitted effect of over 55% in size
#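 Seeded 400 DT40-hTDP1 cells/well (vehicle DMSO, no 20 nM CPT); pinned compounds; ≥48 hr at 37 °C; CellTiter-Glo luminescence as viability measure.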
# Six1-Eya2 blk: qHTS Assay for Inhibitors of the Six1/Eya2 Interaction; Homeobox protein SIX1 (Homo sapiens) + Protein phosphatase EYA2 (Homo sapiens), …; AlphaScreen GST-Six1/His-Eya2 binding, biochemical; stronger effect = lower value; AID 651725, 2012; 0.56% of 360,000 active; activity change, % (no concentration beside the values); in the data active means activity change below about -65%; inconclusive means mostly about -30% to -63%
#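 Six1/Eya2 binding was read as AlphaScreen signal after compounds were pinned into GST-Six1 plus His-tagged Eya2 (5X stock 250/500 nM) in pH 8.0 Tris/NaCl/TCEP buffer, beads added, then incubated 1 h, 37 C, dark.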
# TDP1 inh: qHTS Assay for Inhibitors of Tyrosyl-DNA Phosphodiesterase (TDP1); recombinant TDP1, AlphaScreen DNA substrate cleavage; Tyrosyl-DNA phosphodiesterase 1 (Homo sapiens), Q9NUW8; 0.28% of 350,000 active; Potency, µM (doses to about 130 µM), most hits filed as inhibitors; further: nearly all actives have a fitted effect of over 40% in size
# Target sequence (Q9NUW8 whole entry, looked up): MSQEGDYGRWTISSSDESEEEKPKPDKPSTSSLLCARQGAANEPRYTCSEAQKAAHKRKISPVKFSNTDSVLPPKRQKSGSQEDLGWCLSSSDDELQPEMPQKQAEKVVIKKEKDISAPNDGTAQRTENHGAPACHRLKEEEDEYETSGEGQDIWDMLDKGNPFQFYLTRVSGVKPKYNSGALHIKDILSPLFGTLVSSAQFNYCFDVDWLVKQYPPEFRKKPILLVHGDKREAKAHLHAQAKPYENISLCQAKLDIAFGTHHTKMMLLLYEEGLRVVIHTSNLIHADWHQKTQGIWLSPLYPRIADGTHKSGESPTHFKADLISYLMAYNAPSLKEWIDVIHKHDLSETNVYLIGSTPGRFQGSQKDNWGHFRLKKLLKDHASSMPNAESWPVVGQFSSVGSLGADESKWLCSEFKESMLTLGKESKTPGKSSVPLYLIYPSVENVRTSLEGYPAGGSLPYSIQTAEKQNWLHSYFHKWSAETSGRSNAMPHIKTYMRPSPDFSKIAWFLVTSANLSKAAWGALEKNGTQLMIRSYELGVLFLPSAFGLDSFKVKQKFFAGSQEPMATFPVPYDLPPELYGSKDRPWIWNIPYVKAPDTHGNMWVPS
#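 Enzyme-compound mixtures sat 15 min at room temperature, followed by a 5 min reaction with 15 nM final substrate and 10 min with AlphaScreen beads. Recombinant human Tdp1 was used at 1 nM final.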
# Hits are given with their value; – = inactive; ? = inconclusive; · = not tested or not shown. Sampled rows, rich in hits. Any-hit rate of the full collection: about 18%. Unless noted, the call rests on the fitted dose curve; in most records, active means well fitted curve in the direction sought with a large enough effect; inconclusive means small, poorly fitted or top-dose-only effect, or another doubt; inactive means no such curve, though single readings can be large; an effect the other way counts as inactive or inconclusive.
SMILES,IL1B secr inh,TDP1 cell CPT,CtBP-E1A blk,TDP1 cell noCPT,Six1-Eya2 blk,TDP1 inh
Cn1nnnc1SCC(=O)Nc1nc(-c2ccc(F)c(F)c2)cs1,–,?,–,?,–,–
CC(C(=O)NCCCn1ccnc1)(c1ccccc1)c1ccccc1,–,15µM,–,18µM,–,·
O=C(Nc1ncccc1O)c1ccc(OCC2CCCO2)cc1 (stereo not given),–,?,–,–,–,–
Cc1[nH]c(/C=C2\C(=O)Nc3ccc(S(=O)(=O)N(C)c4cccc(Cl)c4)cc32)c(C)c1C(=O)N1CCN(C)CC1,·,·,·,·,·,–
Oc1c(C=C2N=c3ccccc3=N2)sc(=S)n1-c1ccc2ccccc2c1,–,21µM,–,–,–,·
CCOC(=O)CC(NC(=O)c1ccco1)c1ccccc1Cl (stereo not given),–,–,–,–,–,–
CCOC(=O)C(=O)N(C)c1c(CC)nc2c(OCc3ccccc3C)cccn12,–,–,–,–,–,·
COc1cccc(NC(=O)CCc2nc(-c3ccccc3F)no2)c1,–,?,–,?,–,–
CCOC(=O)CC(=O)CSc1nc(N)c(C#N)c(-c2ccc(Cl)cc2)c1C#N,–,–,–,–,–,–
Cc1ccc(NC(=O)Nc2nc3c(s2)CCCCCC3)cc1C,·,13µM,·,13µM,·,–
COc1ccc(C(=O)C(CCC(CNC(C)(C)C)C(=O)c2ccc(OC)cc2)CNC(C)(C)C)cc1 (stereo not given),-100.9,5.17µM,–,5.17µM,–,–
CCOC(=O)C1(Cc2cccc(Cl)c2)CCCN(C(=O)c2occc2C)C1 (stereo not given),–,?,–,–,–,–
O=C1CCN(Cc2ccccc2)CCN1[C@H](CSc1ccccc1)Cc1ccccc1,–,23µM,–,20µM,–,·
CC1(C)CC(N=Cc2c(O)n(Cc3ccc4c(c3)OCO4)c(=O)c3ccccc23)CC(C)(C)N1,-107,6.5µM,–,7.3µM,–,–
CCOC(=O)[C@]12CCC=C1N(Cc1cccc3ccccc13)C(=O)[C@H](CC(=O)NCc1cccs1)C2,-69,?,–,?,–,·
Cc1ccc(NC(=O)Nc2nnc(N(C)Cc3ccccc3)s2)c(C)c1,·,–,·,?,·,–
Cc1ccc2c(CN3CCCCC3)cc(=O)oc2c1,–,–,–,–,–,·
O=C(Nc1cccc2ccccc12)NC1Cc2ccccc2C1,–,–,–,–,–,–
CCOc1cccc(/C=N/NC(=O)c2cc(-c3cccn3C)n[nH]2)c1O,–,5.8µM,-85,9.2µM,-87,–
CCCC(=O)C1=C(O)C(C(=O)OC)C(C)(C)CC1=Nc1ccc(Br)cc1 (stereo not given),–,?,–,23µM,–,–
CCOC(=O)N(C)c1c(CC)nc2c(OCc3ccc(Cl)cc3)cccn12,–,20.6µM,–,14.6µM,–,·
Cn1c(CCN2CCCC2)nc2cc(NS(=O)(=O)c3ccc(Cl)cc3)ccc21,-86,?,–,?,–,–
Cc1ccc2c(=O)n3c(nc2c1)C(Cc1ccccc1)NC(=O)c1cc2ccccc2cc1-3 (stereo not given),–,?,–,?,–,·
COc1ccc(C2=NN(c3nc4ccccc4s3)C(=O)/C2=C\N(C)C)cc1,–,–,–,–,–,–
COc1cc(OC)nc(Nc2nc(C(C)N)cs2)n1 (stereo not given),–,?,?,?,?,·
SMILES,IL1B secr inh,TDP1 cell CPT,CtBP-E1A blk,TDP1 cell noCPT,Six1-Eya2 blk,TDP1 inh
CCOC(=O)C1Nc2ccc(C)cc2C2C=CCC12 (stereo not given),–,?,·,18µM,–,·
O=C(NCCN1CCOCC1)C(=O)c1c[nH]c2ccccc12,–,–,–,–,–,–
COc1cc2c(c(OC)c1OC)-c1ccc(SC)c(=O)cc1C(NC(=O)C(F)(F)F)CC2 (stereo not given),–,0.092µM,–,0.018µM,–,·
Clc1cccc(Cl)c1/C=C/c1ccn[nH]1,–,18µM,–,10µM,–,·
COC(=O)C(Cc1ccccc1)NC(=O)CSc1nc(C)cc(=O)[nH]1 (stereo not given),–,–,–,–,–,–
CC(C)c1nccn1S(=O)(=O)c1cccc([N+](=O)[O-])c1,–,–,–,–,–,–
CCOc1ccc(N=Nc2c(=O)[nH]n3c(=O)cc(C)[nH]c23)cc1,–,20.6µM,?,?,?,–
O=C1NC(Cc2ccccc2)c2nc3ccccc3c(=O)n2-c2cc3ccccc3cc21 (stereo not given),–,13µM,–,13µM,–,·
O=C1c2ccccc2C(=O)N1c1cccc2cnccc12,·,·,·,·,·,–
CCC1OC(=O)C(C)[C@@H](O[C@H]2C[C@@](C)(OC)C(O)C(C)O2)C(C)[C@@H](O[C@@H]2OC(C)CC(N(C)C)C2O)[C@@](C)(O)CC(C)C2NC(COCCOC)O[C@H](C2C)[C@@]1(C)O (stereo not given in full),·,–,·,–,·,–
Cn1c(CCN2CCN(c3ccccn3)CC2)nc2cc(NS(=O)(=O)c3ccccc3)ccc21,–,?,–,13µM,–,–
O=c1oc(-c2ccc(O)c(O)c2)cc2cc(O)cc(O)c12,–,?,?,?,–,–
COC(=O)c1cc(OC)c(OC)cc1NC(=O)CN1C(=O)c2ccccc2C1=O,–,–,–,–,–,–
CC1=CC(C)(C)NC(=S)N1c1cccc(C)c1,–,?,–,?,–,–
CC(C)CC(=O)Nc1cc(-c2ccccc2F)nn1-c1ccccc1,·,25.9µM,·,11.6µM,·,–
